{
  "source": "PubChem BioAssay (Tox21)",
  "note": "Results filed as inconclusive are left out. Unmarked numbers belong to inactive results. The source made the active and inactive calls. The call rests on the fitted dose curve; in most records, active means well fitted cell-killing curve with a large enough effect in the repeat runs (not every such curve was filed as active); inconclusive means weak or mixed curves, or effect the other way; inactive means no such curve, though single readings can be large or run the other way. On the % scale 0 is the no-effect control and ±100 the full control effect.",
  "data": [
    {"experiment": "qHTS assay to identify small molecule antagonists of the farnesoid-X-receptor (FXR) signaling pathway - cell viability counter screen (AID 743221); further: nearly all actives have a fitted effect of over 50% in size", "conditions": "FXR-bla HEK293T viability, CellTiter-Glo luminescence, 16 h; series mostly up to 62.6 µM", "source_text": "National Center for Advancing Translational Sciences [NCATS]\nNIH Chemical Genomics Center [NCGC]\nU.S. Environmental Protection Agency [EPA]\nNational Institutes of Environmental Health Sciences [NIEHS]\nNational Toxicology Program [NTP]\nU.S. Food and Drug Administration [FDA]\nThe farnesoid-X-receptor (FXR), a nuclear hormone receptor, is highly expressed in liver, intestine, kidney and adrenal cortex. Natural ligands of FXR are the bile acids (Cholic acid, Chenodeoxy cholic acid etc). FXR is an important regulator of diverse metabolic pathways, including the bile acid homeostasis, lipid and glucose metabolisms. FXR regulates the expression of target genes by binding either as a monomer or as a heterodimer with the retinoid X receptor (RXR). Numerous studies have reported that FXR exerts protective function during cholestasis, diabetes, liver regeneration, and cancer. To identify compounds that inhibit FXR signaling, GeneBLAzer FXR-UAS-bla HEK 293T cell line (Invitrogen, Carlsbad, CA) containing a beta-lactamase reporter gene under the control of a UAS response element was used to screen the Tox21 10K compound library. The cytotoxicity of the Tox21 compound library against the FXR-bla cell line was tested in parallel by measuring the cell viability using CellTiter-Glo assay in the same wells.\nTox21 Assay Protocol Summary:\nFXR-bla cells were dispensed at 5000 cells/5uL/well in 1536-well black wall/clear bottom plates using a Multidrop Combi (Thermo Fisher Scientific, Waltham, MA) dispenser. After the assay plates were incubated at 37 C and 5% CO2 for 5 h, 23 nL of compounds dissolved in DMSO, positive controls or DMSO only was transferred to the assay plate by a Pintool station (Kalypsys, San Diego, CA), followed by addition of 1 uL Chenodeoxycholic acid (50 uM, final concentration in the wells). The assay plates were incubated at 37C for 16 h. After 1 uL of LiveBLAzerTM B/G FRET substrate was added using a Bioraptr Flying Reagent Dispenser (FRD) workstation (Beckman Coulter, Indianapolis, IN), the plates were incubated at room temperature for 2 h, and fluorescence intensity was measured by an Envision plate reader (PerkinElmer, Shelton, CT). For cell viability readout that measures cytotoxicity, 4uL/well of CellTiter-Glo reagent was added into the assay plates using a Bioraptr FRD. After 30 min incubation at room temperature, the luminescence intensity in the plates was measured using a ViewLux plate reader (PerkinElmer).", "values": [
      {"smiles": "Cc1ccc(O)c(C(=O)c2ccccc2)c1", "outcome": "inactive"},
      {"smiles": "COC(=O)/C=C(\\C)CCC=C(C)C", "outcome": "inactive"},
      {"smiles": "CCCCC(CC)CCC(CC(C)C)OS(=O)(=O)O", "note": "(stereo not given)", "outcome": "inactive"},
      {"smiles": "O=C(O)COc1ccc2ccccc2c1", "outcome": "inactive"},
      {"smiles": "CC(C)(C)C(=O)CCc1ccc(Cl)cc1", "outcome": "inactive"},
      {"smiles": "COC(=O)c1ccc(C(=O)O)cc1", "outcome": "inactive"},
      {"smiles": "Cc1cccc(N)n1", "outcome": "inactive"},
      {"smiles": "N#CC1(N)CCCCC1", "outcome": "inactive"},
      {"smiles": "CCCOc1ccc(C(=O)OCCN(CC)CC)cc1N", "outcome": "inactive"},
      {"smiles": "CCN1CCN(C(=O)N[C@@H](C(=O)N[C@@H]2C(=O)N3C(C(=O)O)=C(CSc4nnnn4C)CS[C@H]23)c2ccc(O)cc2)C(=O)C1=O", "outcome": "inactive"},
      {"smiles": "Nc1ccc(C(=O)NCC(=O)O)cc1", "outcome": "inactive"},
      {"smiles": "CC(C)(C)C(=O)NCCCC(=O)O", "outcome": "inactive"},
      {"smiles": "COC(=O)c1ccccc1Cl", "outcome": "inactive"},
      {"smiles": "CC(=O)Nc1ccc(S(=O)(=O)Nc2cc(C)on2)cc1", "outcome": "inactive"},
      {"smiles": "COc1ccccc1N1CCN(CC(O)COc2cc(OC)c(OC)c(OC)c2)CC1", "note": "(stereo not given)", "outcome": "inactive"},
      {"smiles": "O=C(c1ccccc1)c1cccc(O)c1", "outcome": "inactive"},
      {"smiles": "CC1(C)S[C@@H]2[C@H](NC(=O)Cc3ccccc3)C(=O)N2[C@H]1C(=O)O", "note": "(tested in a mixture with another compound)", "outcome": "inactive"},
      {"smiles": "CCCCC(CC)COC(=O)CC#N", "note": "(stereo not given)", "outcome": "inactive"},
      {"smiles": "CCCCCCCCCCCC(C)=O", "outcome": "inactive"},
      {"smiles": "CC1(C)C(=O)C(C)(C)C1=O", "outcome": "inactive"},
      {"smiles": "O=CN1CCCCC1", "outcome": "inactive"},
      {"smiles": "CC(CN1CC(=O)NC(=O)C1)N1CC(=O)NC(=O)C1", "note": "(stereo not given)", "outcome": "inactive"},
      {"smiles": "COc1ccc2cc(CCC(C)=O)ccc2c1", "outcome": "inactive"},
      {"smiles": "Cc1ccc(N)nc1", "outcome": "inactive"},
      {"smiles": "CCc1ncc(C)[nH]1", "outcome": "inactive"},
      {"smiles": "N[C@H]1C(O)O[C@H](CO)[C@@H](O)[C@@H]1O", "note": "(stereo not given in full)", "outcome": "inactive"},
      {"smiles": "COc1ccc(Cl)cc1C", "outcome": "inactive"},
      {"smiles": "CC(O)C(CO)C(C)O", "note": "(stereo not given)", "outcome": "inactive"},
      {"smiles": "CCCCCCCCCCCCCCCC/C=C/C1CC(=O)OC1=O", "note": "(stereo not given)", "outcome": "inactive"},
      {"smiles": "CC/C=C\\CCOC(=O)c1ccccc1", "outcome": "inactive"},
      {"smiles": "CNC(=O)c1c(I)c(NC(C)=O)c(I)c(C(=O)O)c1I", "outcome": "inactive"},
      {"smiles": "CCCCN=C(N)N=C(N)N", "outcome": "inactive"},
      {"smiles": "C=C(C)C(=O)OCCCC", "outcome": "inactive"},
      {"smiles": "C=CCn1cc[n+](C)c1", "outcome": "inactive"},
      {"smiles": "CC12CCCC=C1C(=O)OC2=O", "note": "(stereo not given)", "outcome": "inactive"},
      {"smiles": "O=S(=O)(O)c1cc(I)c(O)c2ncccc12", "outcome": "inactive"},
      {"smiles": "CCCC[O][Al]([O]CCCC)[O]CCCC", "outcome": "inactive"},
      {"smiles": "Cc1cc(O)c(Cl)cc1C", "outcome": "inactive"},
      {"smiles": "CC(CC(=O)Cl)CC(C)(C)C", "note": "(stereo not given)", "outcome": "inactive"},
      {"smiles": "C[C@@H]1NC(=O)[C@@H](N)CNC(=O)[C@H](C2CCNC(N)=N2)NC(=O)/C(=C/NC(N)=O)NC(=O)[C@H](CNC(=O)C[C@@H](N)CCCN)NC1=O", "note": "(stereo not given in full)", "activity change, negative = cytotoxicity": "2.18% [at 0.55 µM]"}
    ]}
  ]
}
